Screens: PubChem BioAssay, several laboratories
DSG3 Ab inh: inhibitors of pemphigus antibody binding to DSG3, primary screen, biochemical, bead-based, flow cytometry, scFv-GFP | Desmoglein-3 (Homo sapiens), P32926 | DSG3-coupled beads, scFv-anti-DSG3-GFP binding; stronger effect = lower value | binding (percent of control), % at 10 µM | 0.48% of 310,000 active | AID 588358, 2011;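 active = binding more than 3 SD below its plate's average and above zero; inconclusive = below that plate limit but binding exactly zero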;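 note: hits lower antibody fragment binding to DSG3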
JMJD2C inh: inhibitors of GASC-1 histone demethylase, primary screen, biochemical, fluorescence, DELFIA europium; GST-JMJD2C(1-420) H3K9me3 demethylation; Lysine-specific demethylase 4C (Homo sapiens), Q9H3R0; inhibition, % at 2.35 µM; 0.069% of 330,000 active;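 active = more than half of a compound's replicate wells show inhibition beyond 50%, single wells judged on their own value; inconclusive = some, but no more than half, of replicates pass 50% inhibition; inactive = no replicate passes 50% inhibition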;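 note: signal counts dimethyl H3K9 product captured on neutravidin plate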
Target sequence (Q9H3R0 1-420 limits assumed): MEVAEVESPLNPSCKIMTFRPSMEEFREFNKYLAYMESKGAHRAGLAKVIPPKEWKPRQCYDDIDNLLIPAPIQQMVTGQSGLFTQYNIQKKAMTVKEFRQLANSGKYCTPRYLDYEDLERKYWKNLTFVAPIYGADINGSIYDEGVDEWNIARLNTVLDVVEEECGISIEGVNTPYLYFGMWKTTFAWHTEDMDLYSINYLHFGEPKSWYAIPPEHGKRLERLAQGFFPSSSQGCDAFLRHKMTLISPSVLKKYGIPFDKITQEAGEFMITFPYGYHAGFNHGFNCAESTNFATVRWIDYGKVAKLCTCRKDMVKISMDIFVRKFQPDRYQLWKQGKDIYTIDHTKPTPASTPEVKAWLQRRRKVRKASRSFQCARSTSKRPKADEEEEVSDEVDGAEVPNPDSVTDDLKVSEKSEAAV
PREPL inh: PREPL enzyme inhibitors, primary screen, biochemical, fluorescence polarization | Prolyl endopeptidase-like (Homo sapiens), Q4J6C6 | recombinant PREPL, fluorescence polarization activity-based probe | inhibition, % at 5.96 µM | 0.68% of 320,000 active | AID 2751, 2010
VLA-4 inh: inhibition in human VLA-4 binding assay, primary screen, VLA-4 allosteric modulator project, MLPCN library, flow cytometry, VLA-4 expressing cells; 0.2% of 330,000 active; inhibition, % (about 7 µM as worked out from the volumes in the protocol); Integrin alpha-4 (Homo sapiens), P13612; ligand binding flow cytometry; in the data active = inhibition above about 50%
GRK2 aptamer HTS: compounds blocking aptamer binding on GRK2 – biochemical, human GRK2, bead flow cytometry, HTS, primary screen | Beta-adrenergic receptor kinase 1 (Homo sapiens), P25098 | FAM-aptamer displacement from GRK2 | inhibition of aptamer binding, % at 10 µM | 0.59% of 330,000 active | AID 488847, 2010;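 active = inhibition of aptamer binding above 40%, roughly 3 SD of noise, on plates passing a quality check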;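 note: median bead fluorescence of bound FAM aptamer so fluorescent compounds give negative values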
PREPL confirm: human PREPL enzyme inhibitors, confirmation, biochemical, fluorescence polarization; recombinant PREPL, fluorescence polarization activity probe; shares compounds with PREPL inh; 67% of 2,000 active; inhibition, % at 5.96 µM
A number is an active result; n = inactive; u = inconclusive; x = no result given. The list is not random: actives were taken first. Their share in the collection is about 1.6%. Cut-off read from the data, not from the text of the source, unless noted: active = inhibition above about 43%; inactive = the rest.

SMILES | DSG3 Ab inh | JMJD2C inh | PREPL inh | VLA-4 inh | GRK2 aptamer HTS | PREPL confirm
Cc1ccc(C)c(N2CCN(C(=S)Nc3ccc4nc(N5CCOCC5)cc(C)c4c3)CC2)c1 | n | n | 53.8 | n | n | n
CN(C)c1ccc(/C=N/NC(=S)NCc2ccccc2)cc1 | n | n | 51 | n | n | 55
O=C(NNC(=S)Nc1ccccc1)NNC(=S)Nc1ccccc1 | n | n | n | n | n | x
c1ccc2c(c1)nc(Nc1ccc3c(c1)OCO3)c1nnnn12 | n | n | 46.6 | n | n | 45.2
O=C1CN(C(=O)c2ccccc2Br)C(c2ccc(F)cc2)c2cc(F)ccc2N1 (stereo not drawn) | n | n | n | n | n | x
Cc1noc(C)c1S(=O)(=O)Nc1ccc2c(c1)C(=O)N([C@H](C)CO)C[C@H](C)[C@@H](CN(C)C(=O)Nc1ccc(C(F)(F)F)cc1)O2 | n | x | 54.8 | n | n | 50.1
Clc1ccc(OCc2nn3c(C4CCCCC4)nnc3s2)cc1 | n | n | 46 | n | n | n
Cc1c(/C=N/Nc2nc3ccccc3[nH]2)c2ccccc2n1C | n | n | 45 | n | n | n
COC(=O)c1sc(NC(=O)COc2ccc(OC)cc2)nc1C | n | n | n | n | n | x
O=C(Nc1nnc(S(=O)(=O)N2CCCCCC2)s1)c1ccccc1F | n | n | n | n | n | x
Cc1cc(OCC(=O)Nc2ccc(N3CCN(C)CC3)cc2)ccc1Cl | n | n | 70 | n | n | 56
O=C(NCc1ccccc1)NS(=O)(=O)c1ccccc1Cl | n | n | n | n | n | x
O=[N+]([O-])c1cc(Cl)cc(/C=N/NC(=S)Nc2ccc(S(=O)(=O)N3CCOCC3)cc2)c1O | n | n | 46 | n | n | n
CCCCN1C(=N)N([C@@H](CN2CCC[C@H]2CN2C(N)=NC[C@@H]2Cc2ccccc2)C(C)C)C[C@H]1Cc1ccccc1 | n | n | 65 | n | n | 59
O=C(COc1ccccc1Cc1ccccc1)Nc1cccnc1 | n | n | n | n | n | x
COc1cccc(-c2sc3ccc(OC)cc3c2-c2cc(F)cc(OC)c2)c1 | n | n | n | n | n | x
CC(C)(C)c1ccc(NC(=O)COC(=O)c2ccc(CN3CCCC3=O)cc2)cc1 | x | n | n | n | n | x
COc1ccccc1Nc1ccc(N)cc1 | 39 | n | 84 | n | n | n
O=C(NNC(=S)NC1CCCCC1)c1sc2ccccc2c1Cl | n | n | n | n | n | x
O=S(=O)(c1ccc(F)c(F)c1)N1CCN(S(=O)(=O)c2cccs2)CC1 | x | n | n | n | n | x
COc1cc(/C=C2\C(=N)N3N=C(S(C)(=O)=O)SC3=NC2=O)ccc1OC(=O)c1cccs1 | n | n | 76 | n | n | 88
CCS(=O)(=O)c1nc(S(=O)(=O)c2ccc(Cl)cc2)c(NCc2ccccn2)s1 | n | x | n | n | n | x
COc1ccc(C)cc1S(=O)(=O)Nc1cccc(Cl)c1 | n | n | n | n | n | x
O=S(=O)(c1cccs1)N1CCN(c2ncccn2)CC1 | n | n | n | n | n | x
Cc1ccc(/C=C2\SC(=S)N(CCC(=O)NNS(=O)(=O)c3ccccc3)C2=O)cc1 | n | n | n | n | n | x
SMILES | DSG3 Ab inh | JMJD2C inh | PREPL inh | VLA-4 inh | GRK2 aptamer HTS | PREPL confirm
CCCCCCC(=O)N1C/C=C\C(c2ccc(OC)cc2)N(Cc2ccc(F)cc2)C(=O)[C@H]1Cc1ccccc1 (stereo partly drawn) | x | n | 48 | n | n | 44
CCOC(=O)c1cccc(NC(=O)Cn2cnc3c2c(=O)n(C)c(=O)n3C)c1 | n | n | n | n | n | x
CC1=Nc2cccc3cccc(c23)N1 | n | n | 45 | n | n | n
O=C(NCc1ccc(Cl)cc1)C1CCN(S(=O)(=O)c2ccc(F)cc2)CC1 | n | n | n | n | n | x
CCCOc1ncnc2c1[nH]c1ccccc12 | n | n | n | n | n | x
O=C1/C(=C/c2cccc(Cl)c2)SC(=S)N1CCC(=O)N1CCCCC1CCO (stereo not drawn) | n | n | 45 | n | n | 44
C=C1c2cccc(O)c2C(=O)C2C(=O)[C@]3(O)C(=O)C(C(N)=O)C(=O)[C@@H](N(C)C)[C@@H]3[C@@H](O)[C@H]12 (stereo partly drawn) | n | x | 62 | n | n | n
CCOC(=O)C1C(=O)NC(N2CCc3ccccc32)=NC1c1ccccc1 (stereo not drawn) | n | n | 43.7 | n | n | n
N/C(=N\OC(=O)CC1CCCCC1)c1ccc(Cl)cc1 | x | n | n | n | n | x
COc1ccc2cc1Oc1ccc(cc1)C[C@H]1c3cc(c(OC)cc3CCN1C)Oc1c(OC)c(OC)cc3c1[C@@H](C2)N(C)CC3 | n | n | 52 | n | n | 48
CC(=O)Nc1nn(C)c2nc(C)cc(C)c12 | n | n | n | n | n | x
COc1cc(C2Nc3ccc4ccccc4c3C3=C2C(=O)CC(C)(C)C3)ccc1OC(C)C(=O)O (stereo not drawn) | n | n | n | n | n | x
Cc1ccc(NCC(=O)c2ccccc2)cc1Cl | n | n | n | n | n | x
Cc1ccc2c(c1)NC(=O)[C@@]1(C)[C@@H](c3ccccc3)[C@H]3COc4ccccc4[C@@H]3N1C2=O | n | n | n | x | x | x
Cc1ccc2nc(-c3cccnc3)c(Nc3ccccc3C)n2c1 | n | n | n | n | n | x
CCCCn1c(N)c(N(CC(C)C)C(=O)CCNC(=O)c2ccc(Br)cc2)c(=O)[nH]c1=O | n | n | n | n | n | x
CCCCCC(=O)Nc1cccc(C2=NOC3(C2)C[C@H](C(N)=O)N(C(=O)CCCCC)C3)c1 (stereo partly drawn) | n | n | n | n | n | x
Cc1ccc(Nc2nc(N/N=C/c3c[nH]c4ccccc34)nc(N3CCOCC3)n2)cc1 | n | n | 44 | n | n | 60
COc1ccc(-n2c(C)cc(-c3csc(N)n3)c2C)cc1 | n | n | 43 | n | n | n
COc1ccc(OC)c(N(CC(=O)N2CCN(Cc3ccccc3)CC2)S(C)(=O)=O)c1 | n | n | n | n | n | x
Cc1ccc(C2=CC(c3ccc(N(C)C)cc3)n3nnnc3N2)cc1 (stereo not drawn) | n | n | 59 | n | n | 54
CC(=O)Nc1cc(OC(=O)c2ccco2)cc(OC(=O)c2ccco2)c1 | n | n | 50 | n | n | n
N#CC1=C(N)C(C#N)(C#N)C(c2cccnc2)C2CC(c3ccccc3)CC=C12 (stereo not drawn) | n | n | 44.1 | n | n | n
COc1ccc(-c2c(C)oc3c(CN4CCN(C)CC4)c(O)ccc3c2=O)cc1 | n | n | n | n | n | x
COC(=O)c1ccccc1OCCOCCOc1cccc2ccc(C)nc12 | n | n | 49 | n | n | n
